Growth data for 37 compounds are collected here from PubChem BioAssay (NCI).

This is part of a sample that, as a whole, favours compounds with a hit. Of some 83,000 tested, about 20% had one in any assay.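 Results are percent growth after 48 hours of single-concentration exposure. 100 means growth as in untreated cells, lower positive values show inhibition; negative values down to -100 show cell death.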 Active and inactive are the calls of the source. The calls were made as follows: active = growth percent below 10; inactive = the rest.

One assay deals with NCI-H23 lung. Put plainly: NCI-60 one-dose screen, 48 h (100 = growth as untreated, 0 = no growth, -100 = all killed). The conditions noted are these: 10 µM unless noted.
For the compound `Cc1ccc2c(c1)C(=O)/C(=C/c1ncc([N+](=O)[O-])n1C)O2`, the growth was -2.65% (active).
Still for that read-out and setting: as for `CCCc1nn(C)c2c(=O)[nH]c(-c3cc(S(=O)(=O)N4CCN(C)CC4)ccc3OCC)nc12`, the figure is 99% (inactive); as for `Cc1ccc(NC(=O)Nc2ccc(-c3cccnc3)cc2N2CCC(CO)CC2)cc1`, 4.01% (active).
Turning to `O=C(Nc1cccc([N+](=O)[O-])c1)c1cccc(C(=O)Nc2cccc([N+](=O)[O-])c2)c1`, the growth was 107% (inactive).
On the same count and under the same terms, as for `O=C(Nc1nc(-c2ccccc2)cs1)c1cc(O)c(O)c(O)c1`, the figure is 59.6% (inactive); as for `CC(C)(C)c1ccc(C(O)CCCN2CCC(C(O)(c3ccccc3)c3ccccc3)CC2)cc1` (centres undefined), 4.7% (active); as for `Cc1cc(=O)n2n1-c1ccc(Cl)cc1NC(=O)C2`, 109% (inactive).
Still for that read-out and setting: as for `CC(=O)NC1(C(=O)O)CCCC1`, the figure is 133% (inactive); as for `Nc1nc(N)c([N+](=O)[O-])c(=O)[nH]1`, 97.8% (inactive).
As to `COc1ccc2nc(NC(=O)c3cc(-c4ccc(F)cc4)n4nc(-c5ccccc5)cc4n3)sc2c1`, the growth was 53.6% (inactive).
Turning to `Cc1ccc2c(c1)O/C(=C\c1ccc([N+](=O)[O-])o1)C2=O`, the growth was 56.2% (inactive).
Take `CCOC(=O)c1c2c(c(C)n1Cc1ccc(OC)cc1)-c1nc(N)ncc1CC2`: the growth was 125% (inactive).
Same read-out and setting: as for `COc1cc2c(-c3nc4cc(Cl)c(F)cc4s3)cc(=O)oc2c(C)c1OC`, the figure is -48.6% (active); as for `COc1cc(C(=O)/C=C/c2cccnc2Nc2ccccc2)cc(OC)c1OC`, -35.3% (active); as for `O=C(C(Br)Br)C(Br)C(Br)c1ccccc1` (centres undefined), 90.1% (inactive).
On to `CC/C=C\C=C/C(=O)N/C=C/CC1Cc2cccc(O)c2C(=O)O1` (centres undefined), for which the growth is 77.1% (inactive).
Still for that read-out and setting: as for `c1ccc2cc(C[n+]3ccn(CCCCCCCn4cc[n+](Cc5ccc6ccccc6c5)c4)c3)ccc2c1`, the figure is 14.4% (inactive).
On the same count and under the same terms, as for `Nc1ccc2c3c(cccc13)-c1ccccc1-2`, the figure is 97.7% (inactive).
For the compound `Clc1ccc([C@@H]2C[C@@H]3Cc4cc(Br)c5ccccc5c4N2O3)c(Cl)c1`, the growth was 78.6% (inactive).
Take `Cc1nn(-c2ccc(Br)cc2)c2nc3c(nc12)C(=O)C(=O)c1ccccc1-3`: the growth is 87.2% (inactive).
On the same count and under the same terms, to `COc1ccc(OC)c2c1[nH]c(=O)c1c3ccccc3cn21` belongs -25.8% (active).
Same read-out and setting: as for `O=C(NCCCO)c1cc(Cl)ccc1O`, the figure is 8.32% (active); as for `COc1ccc(C2=NN(C(C)=O)C(c3cc(OC)c(OC)c(OC)c3)C2)cc1` (centres undefined), 101% (inactive).
Still for that read-out and setting: as for `CC(=O)O[C@H]1C(=O)[C@@]2(C)C([C@H](OC(=O)c3ccccc3)[C@]3(O)C[C@H](OC(=O)[C@H](O)[C@@H](NC(=O)c4ccccc4)c4ccccc4)C(C)=C1C3(C)C)[C@]1(OC(C)=O)CO[C@@H]1C[C@@H]2O` (some centres undefined), the figure is 27.9% (inactive).
`O=C(Nc1nc(-c2ccc(Cl)cc2)cs1)c1cc(O)c(O)c(O)c1`: the growth is 42.2% (inactive).
Still for that read-out and setting: to `CCCCN(CCCC)CCCOC(=O)c1ccc(N)cc1` belongs 96.1% (inactive).
In the case of `CCCCCCCCCCC[C@@H](C[C@H]1OC(=O)[C@H]1CCCCCC)OC(=O)[C@@H](CC(C)C)NC=O`, the growth is 70.1% (inactive).
Same read-out and setting: as for `O=C1Nc2ccccc2C12Nc1cc(Cl)ccc1S2` (centres undefined), the figure is 78.4% (inactive); as for `CCOc1cc(C(C)(C)C)ccc1C1=N[C@H](c2ccc(Cl)cc2)[C@H](c2ccc(Cl)cc2)N1C(=O)N1CCN(CC#Cc2cccc3c2CN([C@@H]2CCC(=O)NC2=O)C3=O)CC1`, 77% (inactive).
On the same count and under the same terms, to `CN(CCOc1ccc(CC2SC(=O)NC2=O)cc1)c1ccccn1` (centres undefined) belongs 99.7% (inactive); to `C[C@]12CC[C@@H]3c4ccc(O)cc4CC[C@H]3[C@@H]1CC[C@@H]2NS(=O)(=O)c1cccc(Br)c1`, 68.1% (inactive); to `Clc1cc(Cl)c(OCC#CI)cc1Cl`, 97.3% (inactive).
Still for that read-out and setting: as for `O=C(Nc1cccc(C(F)(F)F)c1)Nc1ccc(OCc2nnc(-c3ccc(Cl)cc3)o2)c(F)c1`, the figure is 68% (inactive).
For the compound `CCCn1cnc2c1c(=O)n(CCCCC(C)=O)c(=O)n2C`, the growth was 105% (inactive).
Turning to `N=c1ccn2c(n1)O[C@@H]1[C@@H](O)[C@H](CO)O[C@@H]12`, the growth was 33.3% (inactive).
On the same count and under the same terms, to `CCCCCCCCCCCCCCCCCc1nccn1CCO` belongs 70.7% (inactive); to `Nc1ccc(C2=Nc3cccc4cccc(c34)S2)cc1`, 86.9% (inactive).

The test system of a further assay is NCI-H226 lung. The assay is described as above. The conditions noted are these: 10 µM unless noted.
Take `Cc1ccc2c(c1)C(=O)/C(=C/c1ncc([N+](=O)[O-])n1C)O2`: the growth was 65.7% (inactive).
In the case of `CCCc1nn(C)c2c(=O)[nH]c(-c3cc(S(=O)(=O)N4CCN(C)CC4)ccc3OCC)nc12`, the growth was 102% (inactive).
Still for that read-out and setting: to `Cc1ccc(NC(=O)Nc2ccc(-c3cccnc3)cc2N2CCC(CO)CC2)cc1` belongs 54% (inactive).
For the compound `O=C(Nc1cccc([N+](=O)[O-])c1)c1cccc(C(=O)Nc2cccc([N+](=O)[O-])c2)c1`, the growth is 71% (inactive).
Same read-out and setting: as for `O=C(Nc1nc(-c2ccccc2)cs1)c1cc(O)c(O)c(O)c1`, the figure is 67.9% (inactive).
The same measure, in the same setting: as for `CC(C)(C)c1ccc(C(O)CCCN2CCC(C(O)(c3ccccc3)c3ccccc3)CC2)cc1` (centres undefined), the figure is 57.5% (inactive); as for `Cc1cc(=O)n2n1-c1ccc(Cl)cc1NC(=O)C2`, 93.9% (inactive).
`CC(=O)NC1(C(=O)O)CCCC1`: the growth is 113% (inactive).
The same measure, in the same setting: to `Nc1nc(N)c([N+](=O)[O-])c(=O)[nH]1` belongs 102% (inactive); to `COc1ccc2nc(NC(=O)c3cc(-c4ccc(F)cc4)n4nc(-c5ccccc5)cc4n3)sc2c1`, 84% (inactive).
Turning to `Cc1ccc2c(c1)O/C(=C\c1ccc([N+](=O)[O-])o1)C2=O`, the growth is 78.9% (inactive).
The same measure, in the same setting: as for `CCOC(=O)c1c2c(c(C)n1Cc1ccc(OC)cc1)-c1nc(N)ncc1CC2`, the figure is 92.2% (inactive).
On the same count and under the same terms, as for `COc1cc2c(-c3nc4cc(Cl)c(F)cc4s3)cc(=O)oc2c(C)c1OC`, the figure is -48.8% (active); as for `COc1cc(C(=O)/C=C/c2cccnc2Nc2ccccc2)cc(OC)c1OC`, -96.2% (active); as for `O=C(C(Br)Br)C(Br)C(Br)c1ccccc1` (centres undefined), 95% (inactive).
For the compound `CC/C=C\C=C/C(=O)N/C=C/CC1Cc2cccc(O)c2C(=O)O1` (centres undefined), the growth is 110% (inactive).
For the compound `c1ccc2cc(C[n+]3ccn(CCCCCCCn4cc[n+](Cc5ccc6ccccc6c5)c4)c3)ccc2c1`, the growth is 59.5% (inactive).
Same read-out and setting: to `Nc1ccc2c3c(cccc13)-c1ccccc1-2` belongs 55.5% (inactive); to `Clc1ccc([C@@H]2C[C@@H]3Cc4cc(Br)c5ccccc5c4N2O3)c(Cl)c1`, 95.7% (inactive).
For `Cc1nn(-c2ccc(Br)cc2)c2nc3c(nc12)C(=O)C(=O)c1ccccc1-3`, the growth was 96.9% (inactive).
`COc1ccc(OC)c2c1[nH]c(=O)c1c3ccccc3cn21`: the growth was 48.4% (inactive).
With `O=C(NCCCO)c1cc(Cl)ccc1O`, the growth was 24.3% (inactive).
Regarding `COc1ccc(C2=NN(C(C)=O)C(c3cc(OC)c(OC)c(OC)c3)C2)cc1` (centres undefined), the growth was 119% (inactive).
As for `CC(=O)O[C@H]1C(=O)[C@@]2(C)C([C@H](OC(=O)c3ccccc3)[C@]3(O)C[C@H](OC(=O)[C@H](O)[C@@H](NC(=O)c4ccccc4)c4ccccc4)C(C)=C1C3(C)C)[C@]1(OC(C)=O)CO[C@@H]1C[C@@H]2O` (some centres undefined), the growth is 44.8% (inactive).
The same measure, in the same setting: to `O=C(Nc1nc(-c2ccc(Cl)cc2)cs1)c1cc(O)c(O)c(O)c1` belongs 74.9% (inactive); to `CCCCN(CCCC)CCCOC(=O)c1ccc(N)cc1`, 76.8% (inactive).
On the same count and under the same terms, as for `CCCCCCCCCCC[C@@H](C[C@H]1OC(=O)[C@H]1CCCCCC)OC(=O)[C@@H](CC(C)C)NC=O`, the figure is 72.6% (inactive).
On the same count and under the same terms, to `O=C1Nc2ccccc2C12Nc1cc(Cl)ccc1S2` (centres undefined) belongs 90.8% (inactive).
In the case of `CCOc1cc(C(C)(C)C)ccc1C1=N[C@H](c2ccc(Cl)cc2)[C@H](c2ccc(Cl)cc2)N1C(=O)N1CCN(CC#Cc2cccc3c2CN([C@@H]2CCC(=O)NC2=O)C3=O)CC1`, the growth was -17.3% (active).
The same measure, in the same setting: to `CN(CCOc1ccc(CC2SC(=O)NC2=O)cc1)c1ccccn1` (centres undefined) belongs 98.9% (inactive); to `C[C@]12CC[C@@H]3c4ccc(O)cc4CC[C@H]3[C@@H]1CC[C@@H]2NS(=O)(=O)c1cccc(Br)c1`, 60.5% (inactive).
Take `Clc1cc(Cl)c(OCC#CI)cc1Cl`: the growth was 43.1% (inactive).
On to `O=C(Nc1cccc(C(F)(F)F)c1)Nc1ccc(OCc2nnc(-c3ccc(Cl)cc3)o2)c(F)c1`, for which the growth is 94.9% (inactive).
Regarding `CCCn1cnc2c1c(=O)n(CCCCC(C)=O)c(=O)n2C`, the growth was 100% (inactive).
Take `N=c1ccn2c(n1)O[C@@H]1[C@@H](O)[C@H](CO)O[C@@H]12`: the growth was 92.4% (inactive).
The same measure, in the same setting: as for `CCCCCCCCCCCCCCCCCc1nccn1CCO`, the figure is 97.3% (inactive); as for `Nc1ccc(C2=Nc3cccc4cccc(c34)S2)cc1`, 59.3% (inactive).
